HP1b binding inh: HTS for Inhibitors of HP1-beta Chromodomain Interactions with Methylated Histone Tails; Chromobox protein homolog 1 (Homo sapiens), P83916; AlphaScreen HP1-beta / biotin-H3K9me3 peptide binding; Potency, µM (titrated, usually from 114 µM), for inactives: top-dose activity change, negative = inhibition, actives largely listed as inhibitors; 390,000 compounds, 0.56% hits; AID 540317, 2011; note: potency is the fitted concentration of half-maximal effect; nearly all actives have a fitted effect of over 70% in size
Target sequence (P83916 whole entry, looked up): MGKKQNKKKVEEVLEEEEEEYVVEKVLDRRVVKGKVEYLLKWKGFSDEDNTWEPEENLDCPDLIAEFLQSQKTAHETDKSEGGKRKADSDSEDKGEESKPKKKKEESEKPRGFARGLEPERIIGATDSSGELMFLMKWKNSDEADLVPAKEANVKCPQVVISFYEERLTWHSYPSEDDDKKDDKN
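Compound inhibition of the preformed complex between 50 nM HP1-beta and 50 nM biotinylated H3K9me3 peptide was read by AlphaScreen. Buffer was PBS pH 7.4 with 0.01% Tween-20. Incubations ran 30 min at room temperature, with 10 ug/mL donor/acceptor beads.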
PI5P4K alpha inh: qHTS for Inhibitors of phosphatidylinositol 5-phosphate 4-kinase (PI5P4K) | Phosphatidylinositol 5-phosphate 4-kinase type-2 alpha (Homo sapiens), P48426 | 330,000 compounds, 1.2% hits | max response, % | AID 652105, 2013 | PI5P4Kalpha enzyme, ADP-Glo luminescence, 60 min; stronger effect = lower value; active = max response of -50% or lower; inconclusive = between -30% and -50%; inactive = -30% or higher; note: value at the top dose of about 77 µM; % is set by controls: 0 for no effect and ±100 for the full control effect
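qHTS, 1536-well: enzyme/substrate mix, compound by pin tool, 5 microM ATP final; RT 60 min; ADP-Glo reagents 1 (45 min) then 2 (30 min); luminescence.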
G9a inh: qHTS Assay for Inhibitors of Histone Lysine Methyltransferase G9a. Histone-lysine N-methyltransferase EHMT2 (Homo sapiens), Q96KQ7. G9a H3K9 monomethylation, AlphaScreen, 2 h. Potency, µM (doses to about 102 µM), inactives show at the highest dose activity, negative = inhibition, usual class: inhibitors. 350,000 compounds, 8.8% hits. AID 504332, 2011; note: potency is the fitted concentration of half-maximal effect; % is set by controls: 0 for no effect and ±100 for the full control effect; nearly all actives have a fitted effect of over 75% in size
Target sequence (Q96KQ7 913-1193 limits assumed): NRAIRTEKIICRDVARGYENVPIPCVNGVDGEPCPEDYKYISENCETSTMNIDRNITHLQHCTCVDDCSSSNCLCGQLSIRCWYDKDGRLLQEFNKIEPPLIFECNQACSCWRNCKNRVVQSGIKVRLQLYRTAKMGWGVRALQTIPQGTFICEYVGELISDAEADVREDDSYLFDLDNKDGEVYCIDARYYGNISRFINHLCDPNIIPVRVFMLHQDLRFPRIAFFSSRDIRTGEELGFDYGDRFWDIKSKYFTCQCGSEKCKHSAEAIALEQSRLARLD
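Signal arises when biotinylated H3K9 peptide, once monomethylated, bridges streptavidin donor and antibody-captured acceptor beads. Enzyme at 20 nM was preincubated 15 min with test compounds; peptide 500 nM and SAM 20 uM then reacted for 2 h.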
PLK1 PBD block: qHTS for Inhibitors of PLK1-PDB (polo-like kinase 1 - polo-box domain): Primary Screen; AID 720504, 2013; Serine/threonine-protein kinase PLK1 (Homo sapiens), P53350; 360,000 compounds, 2.8% hits; Potency, µM, inactives show max response, negative = inhibition, actives largely listed as inhibitors; Plk1 PBD binding of FITC phosphopeptide, fluorescence polarization; note: potency is the fitted concentration of half-maximal effect; series mostly up to about 57 µM; % is set by controls: 0 for no effect and ±100 for the full control effect; nearly all actives have a fitted effect of over 65% in size
JMJD2A Tudor: qHTS Assay for Inhibitors of JMJD2A-Tudor Domain. AlphaScreen JMJD2A-Tudor / H3K4me3 peptide binding. Lysine-specific demethylase 4A (Homo sapiens), O75164. Potency, µM (titrated, usually from 114 µM), for inactives: at the top dose activity change, negative = inhibition, hits mostly inhibitors. 390,000 compounds, 4.4% hits; note: potency is the fitted concentration of half-maximal effect; % is set by controls: 0 for no effect and ±100 for the full control effect; nearly all actives have a fitted effect of over 50% in size
BAZ2B inh: qHTS Assay for Inhibitors of BAZ2B. 360,000 compounds, 4.4% hits. Bromodomain adjacent to zinc finger domain protein 2B (Homo sapiens), Q9UIF8. AID 504333, 2011. Potency, µM (highest dose often 114 µM), inactives show at the highest dose activity change, negative = inhibition, hits mostly inhibitors. AlphaScreen BAZ2B-H3K14Ac peptide displacement; note: potency is the fitted concentration of half-maximal effect; % is set by controls: 0 for no effect and ±100 for the full control effect; nearly all actives have a fitted effect of over 60% in size
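BAZ2B (50 nM) with biotin-H3(5-23)K14Ac peptide (50 nM) in PBS pH 7.4, 0.01% Tween-20, preformed 30 min, then compound 30 min at room temperature; top concentration 110uM. AlphaScreen streptavidin donor/nickel chelate acceptor beads (10 ug/mL final), 20 min dark, signal read.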
* = called active by the depositor; ? = inconclusive; · = no result shown; [ ] = dose if it differs, or a comment. In the library only some 12% were active in any assay of this set; here they are far more common. Unless noted, calls come from the whole dose curve; as a rule, active = well fitted curve in the direction sought with a large enough effect; inconclusive = small, poorly fitted or top-dose-only effect, or another doubt; inactive = no such curve, though single readings can be large; an effect the other way counts as inactive or inconclusive.

SMILES	HP1b binding inh	PI5P4K alpha inh	G9a inh	PLK1 PBD block	JMJD2A Tudor	BAZ2B inh
Cc1cccc(C(=O)NC2CCN(C#N)CC2)c1	·	·	·	·	-12.3%	·
N#C/C(=C\c1c(Cl)cccc1Cl)c1nc2ccccc2[nH]1	22.5%	-3.9	1.5%	-10.5%	-24.7%	-7.9%
N#Cc1ccc2c(c1)C[C@]1(CCCCN3C(=O)c4ccccc4C3=O)OC3=C(C(=O)OC4(CCCCC4)C3)C2O1	·	·	18.7%[2.33 µM]	·	·	-7.2%[22.9 µM]
Cc1ccc(-n2nc(C)cc2NC(=O)c2ccc(C)s2)cc1	25.8%	·	79.4µM*	-7.4%	7.1%	10.4%
CCOc1ccc(N(CC(=O)Nc2ccccc2C(=O)N2CCCC2)S(C)(=O)=O)cc1	24.4%	0.4	-14.9%	-1.1%	-1.1%	12.7%
c1ccc(Cn2c(NCc3ccncc3)nc3ccccc32)cc1	66.1%	-9.5	-18.2%	-21.0%	-19.4%	-16.1%
CC(=O)C1=C(O)C(=O)N(c2ccc(O)cc2)C1c1ccc(Cl)cc1 (configuration not stated)	10.6%	-18.4	70.8µM*	-17.4%	-24.9%	-19.1%
O=[N+]([O-])c1ccccc1-c1ccc(C(=S)N2CCN(c3ccccc3)CC2)o1	?	-2.2	·	23.8µM*	22.4µM*	8.91µM*
CC(=O)Nc1ccc(NCC(O)COc2ccccc2)cc1 (configuration not stated)	16.6%	-0.2	-25.8%[12.7 µM]	0.9%	?	?
c1ccc2c(c1)ncn2Cc1nnc2sc(-c3ccncc3)nn12	-25.8%	·	?	11.9µM*	?	-25.5%
CSc1ccccc1NC(=O)c1csc(C)c1	53.5%	9.3	60.0%	-6.8%	1.3%	7.4%
CCN(Cc1ccccc1)c1ccc(/C=N/NS(=O)(=O)c2cccc([N+](=O)[O-])c2)cc1	?	-0.3	10µM*	?	?	?
Cc1noc(-c2ccccc2OCC(=O)Nc2cccc([N+](=O)[O-])c2)n1	-21.3%	·	?	·	50.1µM*	?
CCN1C(=O)/C(=c2\o/c(=C3\C=Cc4ccccc4N3CC)c(=O)n2CC)SC1=S	-34.0%	·	?	-0.4%	?	·
CCOC(=O)CC1(C)c2nc(NC(C)=O)sc2Cc2sc(NC(C)=O)nc21	·	-2.4	·	-11.6%	·	·
NC(=O)C1CCCN1Cc1ccc2c(c1)OCO2 (configuration not stated)	19.8%	0.4	·	-8.9%	1.4%	·
CC(=O)Nc1cccc2cc(S(=O)(=O)O)ccc12	·	-13.4	·	-9.3%	·	·
O=C(N/N=C/C=C/c1ccco1)c1ccncc1	?	-28.0	·	-3.5%	79.4µM*	8.2%
C[C@H](N)c1nnc(SCC(N)=O)o1	-17.2%	-3.6	12.6µM*	-14.1%	-18.9%	56.2µM*
CCOC(=O)c1c(NC(=O)CSc2nnnn2-c2ccccc2OCC)sc2c1CC(C)(C)NC2(C)C	-4.2%	0.5	50.1µM*	2.7%	-32.4%	-36.7%
COc1cccc(NC(=O)CN(C)C(=O)c2ccccc2OCc2c(C)noc2C)c1	8.9%	10.6	7.94µM*	2.1%	-7.8%	10.1%
CC(C)c1ccc(NC(=O)COC(=O)c2c[nH]c(=O)[nH]c2=O)cc1	16.5%	-15.8	15.8µM*	-15.4%	?	6.3%
Cc1ccccc1NC(=S)N(CCN(C)C)C(C)c1cccnc1 (configuration not stated)	24.3%	-3.1	18.4%[59 µM]	0.4%	-8.1%	-19.9%
COCCN1C[C@@H](CO)O[C@@H](n2cnc3c(N(C)C(C)C)ncnc32)C1	·	-2.7	·	0.0%	·	·
N#CC(Sc1ccccn1)c1ccc(Cl)cc1 (configuration not stated)	12.9%	7.6	7.94µM*	7.52µM*	-6.0%[11.4 µM]	7.3%
SMILES	HP1b binding inh	PI5P4K alpha inh	G9a inh	PLK1 PBD block	JMJD2A Tudor	BAZ2B inh
CCc1ccccc1NC(=O)C1CCCN(c2ncnc3onc(C)c23)C1 (configuration not stated)	30.4%	·	-4.2%[59 µM]	·	2.6%	9.6%[57.1 µM]
Cc1ccc(S(=O)(=O)Nc2cc(NC(=O)CN3CCOCC3)ccc2Cl)cc1	17.4%	·	?	-2.9%	-18.9%	79.4µM*
Cc1cccc(NC(=O)CSC2=Nc3ccccc3C3=NC(CC(=O)NCc4cccs4)C(=O)N23)c1 (configuration not stated)	33.8%	·	-8.4%[59 µM]	·	-15.1%	-6.3%
CCOc1ccccc1NCN1C(=O)c2ccccc2C1=O	·	3.5	·	-3.8%	·	·
Cc1ccc(NC2=CC(c3ccccc3F)N(c3ccc(C)cc3)C2=O)cc1 (configuration not stated)	5.3%	·	?	·	-32.6%	?
c1ccc(Cc2ccc(OCCCNC3CCCC3)cc2)cc1	·	·	12.6µM*	·	·	56.2µM*
Cn1c(=O)c2c(nc(CN3CCN(c4ccccc4)CC3)n2CCN2CCOCC2)n(C)c1=O	22.4%	·	50.1µM*	-11.4%	-12.7%	-1.0%
CCCCC(c1nnnn1CC1CCCO1)N1CCN(c2nc3ccccc3s2)CC1 (configuration not stated)	61.5%	-7.2	28.2µM*	?	-17.8%[11.4 µM]	50.1µM*
Cc1ccc(C(=O)N/C(=C\c2ccc(Br)cc2)c2nc(=S)[nH][nH]2)cc1	-18.4%	·	14.9%	-4.4%	44.7µM*	?
Cc1ccc(-c2cc(C(=O)Nc3ccc(S(=O)(=O)Nc4onc(C)c4C)cc3)c3ccccc3n2)cc1	?	-13.2	44.7µM*	33.6µM*	?	50.1µM*
CCOc1ccccc1NC(=O)NC(CC)c1c(-n2cccc2)sc2c1CCN(C)C2 (configuration not stated)	5.8%	·	?	·	-32.0%	-23.1%
Cn1c(NC(=O)/C=C/c2ccco2)cc(=O)n(C)c1=O	32.6%	-11.1	?	-3.1%	-5.2%	-2.3%
COC(=O)[C@@]1(Cc2ccc(OC)cc2)[C@H]2c3cc(C(=O)N4CCCC4)n(Cc4ccc(C)o4)c3C[C@H]2CN1C(=O)c1ccccc1	·	·	79.4µM*	·	·	39.8µM*
C=CCNc1nnc(-c2cccc3ccccc23)o1	·	·	·	·	11.2µM*	·
O=C(O)c1cccnc1SC1CC(=O)N(c2ccccc2)C1=O (configuration not stated)	68.5%	-3.5	56.2µM*	-18.9%	-16.2%	-26.8%
Cc1cc(=S)[nH]c2ccccc12	17.1%	2.2	2.82µM*	?	-29.7%	-25.5%

Bioassay records as filed in PubChem BioAssay.
